Several values for one entry are separate records, joined by “and”; a condition that tells them apart may be missing. Equal values may be shown once. The campaign covered roughly 5,500 compounds. About 2,000 (36%) were called active. Not shown: some 18% with an inconclusive outcome. Cut-off read from the data, not from the text of the source: active = normalized growth mostly below about 0.91 (no sharp cut-off); inconclusive = no clear call, values can overlap the other calls; inactive = mostly above about 0.92. The list shows a part of the results.
Assay: chemical genetic growth profiling, strain panel (AID 1159580);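 note: tested at 20 µM; growth read once vehicle control cultures reached saturation at 30 °C; 1 = growth at the plate median or of vehicle wells; lower values mean less growth of the strain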
Conditions: S. cerevisiae deletion strains, growth OD

Measured: normalized growth

COc1cccc(OC)c1C(=O)N[C@@H]1C(=O)N2[C@@H]1SC(C)(C)[C@@H]2C(=O)O
inactive: locus YAL013W, strain DEP1, stronger effect = lower value 0.994 | locus YAL021C, strain ccr4, stronger effect = lower value 1.01 | locus YAL026C, strain drs2, stronger effect = lower value 1.01 | locus YAL030W, strain snc1, stronger effect = lower value 0.997 | locus YBL061C, strain skt5, stronger effect = lower value 0.998 | locus YBR009C, strain hhf1, stronger effect = lower value 0.997 | locus YBR021W, strain FUR4, stronger effect = lower value 1.01 | locus YBR023C, strain chs3, stronger effect = lower value 0.988 | locus YBR171W, strain sec66, stronger effect = lower value 0.987 | locus YBR229C, strain ROT2, stronger effect = lower value 1.01 | locus YBR231C, strain swc5, stronger effect = lower value 0.984 | locus YBR279W, strain paf1, stronger effect = lower value 1 | locus YCL011C, strain gbp2, stronger effect = lower value 1.01 | locus YCL016C, strain dcc1, stronger effect = lower value 1 | locus YCL029C, strain bik1, stronger effect = lower value 0.99 | locus YCL069W, strain vba3, stronger effect = lower value 1 | locus YCR088W, strain abp1, stronger effect = lower value 0.996 | locus YDL005C, strain med2, stronger effect = lower value 0.991 | locus YDL035C, strain GPR1, stronger effect = lower value 1 | locus YDL040C, strain nat1, stronger effect = lower value 0.995 | locus YDL074C, strain BRE1, stronger effect = lower value 1.03 | locus YDL101C, strain DUN1, stronger effect = lower value 1 | locus YDL134C, strain PPH21, stronger effect = lower value 1.01 | locus YDL185W, strain tfp1, stronger effect = lower value 0.967 | locus YDL192W, strain arf1, stronger effect = lower value 0.988 | locus YDR001C, strain nth1, stronger effect = lower value 1 | locus YDR069C, strain doa4, stronger effect = lower value 1.01 | locus YDR101C, strain arx1, stronger effect = lower value 0.997 | locus YDR137W, strain rgp1, stronger effect = lower value 1.03 | locus YDR150W, strain NUM1, stronger effect = lower value 0.983 | locus YDR159W, strain sac3, stronger effect = lower value 0.988 | locus YDR162C, strain NBP2, stronger effect = lower value 0.979 | locus YDR195W, strain ref2 0.979 | locus YDR297W, strain sur2, stronger effect = lower value 1 | locus YDR318W, strain mcm21, stronger effect = lower value 0.987 | locus YDR334W, strain swr1, stronger effect = lower value 0.995 | locus YDR335W, strain msn5, stronger effect = lower value 0.998 | locus YDR388W, stronger effect = lower value 1 | locus YDR392W, strain spt3, stronger effect = lower value 0.998 | locus YDR502C, strain sam2, stronger effect = lower value 0.995 | locus YEL003W, strain gim4, stronger effect = lower value 1 | locus YEL037C, strain rad23, stronger effect = lower value 0.997 | locus YEL061C, strain CIN8 (second series), stronger effect = lower value 0.996 | locus YEL061C, strain CIN8, stronger effect = lower value 0.986 | locus YER015W, strain faa2, stronger effect = lower value 1 | locus YER016W, strain bim1, stronger effect = lower value 0.997 | locus YER110C, stronger effect = lower value 0.991 | locus YER111C, strain swi4, stronger effect = lower value 0.995 | locus YER155C, strain BEM2 (second series), stronger effect = lower value 0.966 | locus YER155C, strain BEM2, stronger effect = lower value 1.01 | locus YER167W, strain BCK2, stronger effect = lower value 0.999 | locus YFR010W, strain ubp6, stronger effect = lower value 0.989 | locus YGL078C, strain dbp3, stronger effect = lower value 0.991 | locus YGL086W, strain mad1, stronger effect = lower value 0.994 | locus YGL167C, strain pmr1, stronger effect = lower value 0.99 | locus YGL173C, strain kem1, stronger effect = lower value 0.977 | locus YGL227W, strain vid30, stronger effect = lower value 0.992 | locus YGL240W, strain doc1, stronger effect = lower value 1 | locus YGL248W, strain PDE1, stronger effect = lower value 1.01 | locus YGL253W, strain hxk2, stronger effect = lower value 1.01 | locus YGR078C, strain PAC10, stronger effect = lower value 1 | locus YGR135W, strain pre9, stronger effect = lower value 1 | locus YGR229C, strain SMI1, stronger effect = lower value 1.02 | locus YGR252W, strain gcn5, stronger effect = lower value 1.05 | locus YHR013C, strain ard1, stronger effect = lower value 1.01 | locus YHR027C, strain rpn1, stronger effect = lower value 1 | locus YHR030C, strain SLT2, stronger effect = lower value 0.993 and 1.03 | locus YHR079C, strain IRE1 (second series), stronger effect = lower value 0.991 | locus YHR079C, strain IRE1, stronger effect = lower value 1.01 | locus YHR094C, strain hxt1, stronger effect = lower value 0.982 | locus YHR129C, strain ARP1, stronger effect = lower value 1 | locus YHR142W, strain chs7, stronger effect = lower value 0.98 | locus YHR200W, strain rpn10, stronger effect = lower value 0.98 | locus YIL066C, strain RNR3, stronger effect = lower value 1.01 | locus YIL073C, strain SPO22, stronger effect = lower value 0.991 | locus YIL125W, strain kgd1, stronger effect = lower value 0.988 | locus YIR030C, strain dcg1, stronger effect = lower value 0.992 | locus YJL092W, strain hpr5, stronger effect = lower value 0.987 | locus YJL095W, strain BCK1 (second series), stronger effect = lower value 0.998 | locus YJL095W, strain BCK1, stronger effect = lower value 1.01 and 1.02 | locus YJL115W, strain asf1, stronger effect = lower value 0.999 | locus YJL129C, strain trk1, stronger effect = lower value 0.98 | locus YJL134W, strain LCB3, stronger effect = lower value 0.998 | locus YJL154C, strain vps35, stronger effect = lower value 0.993 | locus YJL164C, strain tpk1, stronger effect = lower value 0.994 | locus YJL166W, strain qcr8, stronger effect = lower value 0.97 | locus YJL168C, strain set2, stronger effect = lower value 0.988 | locus YJL187C, strain SWE1 (second series), stronger effect = lower value 1.01 | locus YJR043C, strain POL32, stronger effect = lower value 0.993
